Source: PubChem
Shown are actives, neighbours in structure and some others; about 0.9% of the full set was active somewhere.
SRC1 TRFRET art = counter-screen for PPARgamma SRC-1 recruitment agonists: TR-FRET artefact. TR-FRET ratio at 8 µM. actives 0.34% (n = 99,000). TR-FRET detection artefact counter-screen, emission ratio; active compounds read high. AID 1051; in the data active means TR-FRET ratio above about 2300
PPARg SRC3 recr = agonists of human PPARgamma SRC-3 coactivator recruitment. activation, % at 8 µM. P37231. AID 731. actives 0.26% (n = 200,000). biochemical PPARgamma/SRC-3 coactivator recruitment assay; in the data active means activation above about 23%;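 further: 0% = DMSO and 100% = reference agonist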
Target sequence (P37231 whole entry, looked up): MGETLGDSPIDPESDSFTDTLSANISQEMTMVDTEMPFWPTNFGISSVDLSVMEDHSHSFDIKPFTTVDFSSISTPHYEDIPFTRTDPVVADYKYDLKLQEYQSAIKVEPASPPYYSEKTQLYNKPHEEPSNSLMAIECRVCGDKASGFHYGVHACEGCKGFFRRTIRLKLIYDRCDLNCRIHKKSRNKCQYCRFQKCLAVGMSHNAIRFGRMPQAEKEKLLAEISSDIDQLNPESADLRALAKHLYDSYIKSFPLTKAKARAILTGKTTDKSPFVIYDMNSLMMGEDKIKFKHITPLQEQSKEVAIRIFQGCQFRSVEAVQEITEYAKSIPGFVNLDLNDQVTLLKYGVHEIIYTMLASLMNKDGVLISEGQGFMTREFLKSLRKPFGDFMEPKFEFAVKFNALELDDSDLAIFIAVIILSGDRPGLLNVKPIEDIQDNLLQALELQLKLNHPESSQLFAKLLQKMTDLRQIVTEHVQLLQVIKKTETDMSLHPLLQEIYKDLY
SRC2 TRFRET art = TR-FRET artefact, counter-screen to PPARgamma/SRC-2 agonist assay | active compounds read high | TR-FRET ratio at 8 µM | actives 0.4% (n = 200,000) | AID 1049
SRC3 TRFRET art = TR-FRET artefact, counter-screen to PPARgamma/SRC-3 agonist assay | PPARgamma/SRC-3 format; active compounds read high | TR-FRET ratio at 8 µM | actives 0.39% (n = 99,000) | AID 1048
PPARg SRC2 recr = agonists of SRC-2 recruitment by human PPARgamma. activation, % at 8 µM. AID 1032. actives 0.34% (n = 200,000). PPARgamma LBD-SRC-2 recruitment, biochemical; in the data active means activation above about 22%;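 further: 0% = vehicle and 100% = reference agonist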
PPARg SRC1 recr = agonists of human PPARgamma SRC-1 coactivator recruitment; P37231; PPARgamma-SRC-1 coactivator recruitment biochemical assay; activation, % at 8 µM; actives 0.41% (n = 200,000); in the data active means activation above about 19%;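 further: 0% = DMSO and 100% = reference agonist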
* hit, by the source's call; · = no result shown. Unless noted, no stated cut-off is given here; in the data, active means TR-FRET ratio above about 2000; inactive means the rest.

SMILES | SRC1 TRFRET art | PPARg SRC3 recr | SRC2 TRFRET art | SRC3 TRFRET art | PPARg SRC2 recr | PPARg SRC1 recr
Cc1cc2nc(-c3ccc(SCC(=O)Nc4ccc(S(=O)(=O)NC5CC5)cc4)nc3)[nH]c2cc1C | 2422* | 3 | 2456* | 3182* | 10 | 13
COc1ccc(C2CC(c3ccccc3)=NN2C(=O)COC(=O)c2cc(S(=O)(=O)N3CCOCC3)ccc2F)cc1 (stereo not drawn) | 2247 | 4 | 2124* | 2106* | 5 | 16
CCOc1cc(NC(=S)NCCc2ccccc2)c(OCC)cc1NC(C)=O | 1655 | 0 | 1434 | 1556 | -3 | 0
COCc1cc(C)nc(N/N=C/c2ccc(-c3ccc(Cl)cc3[N+](=O)[O-])o2)c1C#N | 1627 | 10 | 1767 | 1526 | 14 | 15
CC1(C)CC(=O)C(C=Nc2ccccc2C(=O)O)=C(O)C1 | · | 4 | 1972* | · | 0 | 6
c1ccc(CSc2ncnc3c2oc2ccccc23)cc1 | · | 84* | 2898* | · | 62* | 59*
Cc1nnc(NC(=O)c2nn(CC(C)C)c(=O)c3ccccc23)s1 | 2336* | 0 | 1528 | 1608 | -5 | 4
O=C(Oc1ccc(Cl)c2cccnc12)N1CCCCC1 | 1483 | -3 | 1472 | 1816 | 3 | 2
O=C1c2cccc(OCC(=O)N3CCCc4ccccc43)c2CCN1Cc1ccc(Br)cc1 | 1638 | -6 | 1367 | 1560 | -7 | 1
O=c1[nH]c(=S)[nH]c2sccc12 | 2108 | 6 | 2050* | 1856 | 8 | -1
Cc1ccc2c(C(=O)N3CCN(c4ccccc4)CC3)cc(-c3cccnc3)nc2c1C | 2369* | -1 | 1394 | 1604 | 2 | 13
Cn1c(=O)cc(SCC(=O)NCCC2=CCCCC2)c2ccccc21 | 1986 | 8 | 1894 | 1753 | 12 | 5
Cc1cc(C)n(-c2nc(SCC(=O)Nc3nccs3)c3c4c(sc3n2)COC(C)(C)C4)n1 | · | 5 | 1687 | · | 5 | 19*
Cc1cc(OCC(=O)Nc2ccc3oc(-c4ccncc4)nc3c2)ccc1Cl | · | 1 | 1643 | · | 9 | 42*
CCN(CC)S(=O)(=O)c1ccc(NC(=O)c2cc(-c3cccs3)nc3ccccc23)cc1 | 1867 | 4 | 1711 | 1556 | -2 | 2
O=C(CCC1CCCN(C(=O)C2=CCCCC2)C1)N1CCN(c2ccccn2)CC1 (stereo not drawn) | 1823 | 3 | 1611 | 1738 | -3 | 25*
COc1ccc(NS(=O)(=O)c2ccc(C)c(NC(=O)c3ccc(C)c(S(=O)(=O)N4CCOCC4)c3)c2)cc1 | 1709 | 0 | 1623 | 1696 | 9 | 1
COc1ccc(C2CC(c3ccccc3)=NN2C(=O)COC(=O)c2cc(S(=O)(=O)N3CCOCC3)ccc2Cl)cc1 (stereo not drawn) | 2224 | 4 | 2080* | 1778 | -7 | -1
O=c1oc2ccccc2cc1-c1cn2ccccc2n1 | 1911 | 60* | 1565 | 3228* | 5 | -7
O=C(CSc1ncccc1-c1nc2ccccc2[nH]1)N1CCc2ccccc21 | 2802* | 2 | 2650* | 3407* | -8 | 5
Cc1ccc2c(c1)N(CC(=O)OCC(=O)NCc1ccccc1)C(=O)CO2 | 1774 | 4 | 1543 | 1615 | 8 | 1
CN(C)c1ccc(/C=C/c2ccncc2)cc1 | · | 10 | 1455 | · | 3 | -4
Cc1ccc(N=Cc2cc3c(cc2O)OC(N)=C(C#N)C3c2ccccc2)cc1 (stereo not drawn) | 2070 | 10 | 1815 | 1956 | 1 | 6
Cc1ccccc1Nc1scc(-c2ccc(Cl)cc2)[n+]1-c1ccccc1C | 2015 | 9 | 2007* | 1661 | 9 | 5
COCc1cc(=O)[nH]c(/N=C(\N)Nc2cccc(Cl)c2)n1 | 1842 | 5 | 1766 | 1751 | 3 | 4
SMILES | SRC1 TRFRET art | PPARg SRC3 recr | SRC2 TRFRET art | SRC3 TRFRET art | PPARg SRC2 recr | PPARg SRC1 recr
Cc1ccc(CN2CCN(Cc3cccc(OCCO)c3)CC2CCO)o1 (stereo not drawn) | 1857 | 3 | 1711 | 1698 | 22* | 5
CC(=O)c1cnc(-c2ccccn2)s1 | 1816 | 2 | 1664 | 1464 | -2 | 4
O=C(/C=C/c1ccccc1)Nc1nnc(-c2ccco2)o1 | 1585 | -1 | 1369 | 1400 | -4 | 5
CCOC(=O)c1cc(-c2ccc3c(c2)OCO3)nc2onc(C)c12 | · | -4 | 1971* | · | 10 | 2
Brc1ccc2nc(-c3c[nH]c4ccccc34)cn2c1 | 2053 | 8 | 1999* | 1691 | 7 | 9
O=C(NC1CC1)C1CCN(C2CCN(C(=O)/C=C/c3ccc(F)cc3)CC2)CC1 | 1738 | 1 | 1512 | 1707 | 5 | 3
CC1=C(C(=O)Nc2ccc(F)c(F)c2)C(c2cccs2)NC(=S)N1 (stereo not drawn) | 2450* | 8 | 1973* | 1907 | 16 | 17
O=C(CSCc1ccccc1Br)N/N=C/c1ccccc1C(=O)O | 1689 | -1 | 1539 | 1474 | -10 | -4
Cc1ccc(-n2cc(CN(C)CCc3cn[nH]c3)c(-c3cccc(C)c3)n2)cc1 | 1562 | 2 | 1491 | 1495 | 0 | 4
CSc1ccccc1NC(=O)c1cc(-c2cccnc2)nc2ccc(Br)cc12 | 1916 | 9 | 1531 | 2157* | 3 | 8
COc1ccc(C2CC(c3cccs3)=NN2C(=O)COC(=O)c2cncc(Br)c2)cc1OC (stereo not drawn) | 2246 | 3 | 1406 | 2284* | 2 | 11
CCO[C@H]1OC(C(=O)N2CCN(Cc3ccc4c(c3)OCO4)CC2)=C[C@@H](c2ccccc2)[C@@H]1CCCO | 1658 | 0 | 1574 | 1624 | 1 | 4
CCn1c(Cc2cccs2)nnc1SCC(=O)NC(C)(C)C | 1729 | -1 | 1759 | 1502 | 0 | -5
S=C(NCc1ccc(Cl)cc1Cl)Nc1ccccc1 | 1828 | 23* | 1553 | 1623 | 3 | 6
FC(F)(F)c1nc(=S)c2ccccc2[nH]1 | 2370* | 21 | 2366* | 2198* | 27* | 23*
CCOc1ccc(CCNC(=O)COc2cc(=O)n(C)c3ccccc23)cc1OCC | 1630 | -5 | 1368 | 1439 | -10 | -8
Cc1ccc(NC(=O)c2sc3nc(C)nc(N4CCN(c5ccccn5)CC4)c3c2C)c(C)c1 | 3496* | -2 | 2163* | 2659* | -3 | 4
CCN(CC)S(=O)(=O)c1ccc(NC(=O)Cc2cccs2)cc1 | 1906 | -4 | 1614 | 1646 | 0 | 0
CCCCCCC1CCC(C(=O)Nn2c(C)nc3ccccc3c2=O)CC1 (stereo not drawn) | · | -4 | 1723 | · | 22* | 5
CC(C)Cn1c(N)c(C(=O)COC(=O)c2ccc([N+](=O)[O-])o2)c(=O)n(C)c1=O | 1937 | 5 | 1982* | 1448 | 12 | 3
COC(=O)Cn1c(=NC(=O)c2sc3ccccc3c2Cl)sc2cc(S(N)(=O)=O)ccc21 | 2148 | 19 | 1991* | 2165* | 17 | 14
O=C(CSc1nc2ccccc2c(=O)n1-c1ccc(F)cc1)Nc1cc(S(=O)(=O)N2CCOCC2)ccc1Cl | 2193 | 4 | 2011* | 2000 | 4 | -1
O=C(c1cc2sccc2n1Cc1ccc(F)cc1)N1CCN(c2nc3ccccc3s2)CC1 | · | -3 | 2655* | · | 8 | 8
CCn1cc(CNCc2cn(C)nc2-c2ccc(C3CCCCC3)cc2)cn1 | 1896 | 0 | 1699 | 1641 | 3 | 22*
